High-throughput results: PubChem BioAssay, several laboratories
Rows were chosen to be rich in hits. Some 1.4% of all compounds tested hit in one or more screens of this group.
HUVEC tox IL1B – HUVEC cytotoxicity counter-screen, IL-1B stimulated; cell count reduction, % at 2 µM; HUVEC cell count loss, Hoechst imaging; 94,000 tested, 0.41% active;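 active = cell count reduction more than 3 SD above the screen-wide mean, cut at about 70% in these data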;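 also: normalized per plate to untreated control cells as the no-loss baseline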
sdo1 growth – sdo1-depleted yeast growth rescue. S. cerevisiae sdo1-depleted JHY4D growth rescue, OD600 30 h; active compounds read high; pdr5 snq2 efflux-pump mutant strain. z-score at 10 µM. 140,000 tested, 0.21% active;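 active = z-score above 3 at both the 24 hr and the 30 hr optical density reads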;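 also: z-score against mean and SD of all compound wells on the same plate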
IL1B NFkB pot – enhances IL-1B driven NFkB nuclear translocation; HUVEC IL-1B NFkB p65 nuclear translocation imaging; activation, % at 2 µM; 94,000 tested, 0.3% active; AID 819;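 active = activation above 40%, about the mean plus 3 SD, also judged a hit on visual image review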;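 also: percent activation is computed from the nuclear over cytoplasmic p65 intensity ratio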
NFkB transloc inh – blocks IL-1B driven NFkB nuclear translocation in HUVEC cells | 94,000 tested, 0.43% active | HUVEC IL-1B NFkB p65 nuclear translocation imaging | inhibition, % at 2 µM | AID 796;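 active = inhibition above about 30% together with a positive call from visual inspection of the well image, limit read from the data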;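 also: nuclear over cytoplasmic p65 intensity ratio measured by imaging; 0% = IL-1B stimulated DMSO wells and 100% = unstimulated DMSO wells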
MRP resist rev – compounds reversing MRP-mediated drug resistance; H69AR cells + 2 uM doxorubicin, CellTiter-Glo, 72 h; differential viability (reversal), % at 10 µM; 85,000 tested, 0.04% active; AID 602;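 active = viability drop by adding the cancer drug above about 55%, with treated viability meeting a 40% cutoff, limit read from the data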;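 also: viability without doxorubicin minus viability with 2 µM doxorubicin for each compound; larger differential means the compound sensitizes cells more to doxorubicin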
MRP1 act – activates MRP-1. viability increase, % at 10 µM. 140,000 tested, 0.61% active. H69AR cells + doxorubicin, viability rescue, CellTiter-Glo;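 active = viability gain under doxorubicin at or above a set limit, the compound median plus 3 SD, cut at about 4.7% in these data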;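 also: MRP-1 overexpressing cells given doxorubicin 25 µM after compound pretreatment; 18-22 h compound pretreatment then 72 h with doxorubicin before readout; 0% = doxorubicin-only wells and 100% = vehicle-treated cells without doxorubicin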
Numbers without * were called inactive; . = no result shown; [ ] = dose if it differs, or a comment.

SMILES	HUVEC tox IL1B	sdo1 growth	IL1B NFkB pot	NFkB transloc inh	MRP resist rev	MRP1 act
COc1ccc(C2C(C(=O)Nc3cccc(C)n3)CCC(=O)N2c2ccc(OC)cc2)cc1 (stereo not given)	-28	0.7	-10	10	13	13*
COc1cccc(COc2nc3c(c(=O)n(C)c(=O)n3C)n2C)c1	12	-0.1	-38	38*	-1	1
COC(=O)c1c(NC(=O)CSc2nc3nc(C)cc(C)n3n2)sc(C)c1C	.	-0.44	.	.	.	-2
COc1ccc(C2C3=C(CC(C)(C)CC3=O)Nc3c2c(=O)[nH]c(=O)n3Cc2ccccc2)cc1 (stereo not given)	2	-0.02	102*	-102	-7	-4
C=CCC1(C#N)C(SC)=NC2=C(C(=O)CC(C)(C)C2)C1c1ccc(Br)cc1 (stereo not given)	.	-1.2	.	.	.	2
CCNc1ccc(C2(O)C(=O)c3ccccc3C2=O)cc1	.	0.54	.	.	.	2
COC(=O)c1sccc1NC(=O)c1sccc1C	94*	-0.93	-16	16	14	-2
Cc1ccc(OCc2nnc(SCC(=O)N3c4ccccc4Sc4ccc(Cl)cc43)o2)cc1	.	-0.28	.	.	.	11*
CC(OC(=O)CCc1nc2ccccc2c(=O)[nH]1)C(=O)c1ccc(C(C)(C)C)cc1 (stereo not given)	.	0.15	.	.	.	-2
O=C(CC1c2ccccc2Oc2ccccc21)Nc1ccccc1C(F)(F)F	.	-0.31	.	.	.	-2
Cc1ccc(C(=O)O/N=C/c2c(C(F)(F)F)nn(C)c2Sc2ccc(Cl)cc2)cc1	12	0.75	19	-20	-2	-1
Cn1c(SCC(=O)Nc2ccc3nc(SCC(=O)N4CCCC4)sc3c2)nnc1-c1ccc(N)cc1	-7	0.92	4	-4	.	-2
CCC(C)(C)NC(=O)C(c1ccncc1)N(Cc1ccc(C)cc1)C(=O)c1csnn1 (stereo not given)	90*	0.66	12	-12	-1	-2
Cc1ccc(Cn2cnc3ccccc32)cc1C	.	-1.8	.	.	.	-1
O=C(Nc1ccc(O)cc1)C1CCCO1 (stereo not given)	20	0.01	-7	7	7	28*
COC(=O)NCCOC(=O)N(O)c1ccc(Br)cc1	9	1.3	24	-24	.	1
COc1ccccc1OCc1ccc(C(=O)N2N=C(C(F)F)CC2(O)C(F)F)o1 (stereo not given)	0	-0.61	-3	3	.	1
COc1cccc(NS(=O)(=O)c2ccc3[nH]cc(C(=O)NCCC(C)C)c(=O)c3c2)c1	91*	-0.34	-19	19	0	-1
COc1ccccc1N1CCN(C(=O)COc2ccc(Cl)cc2)CC1	.	-0.87	.	.	-2	6.6*
C=CCn1c(Br)nc2c1c(=O)n(C)c(=O)n2C	21	0.64	49*	-49	3	-1
Cc1sc(NC(=S)NC(=O)C2CCCCC2)c(C(N)=O)c1C	.	-0.22	.	.	.	-1
O=C(CSc1ncn[nH]1)NC12CC3CC(CC(C3)C1)C2	-8	0.37	10	-10	5	5.1*
Cc1oc(C(=O)Nc2ccc(C(=O)O)cc2)cc1COc1ccccc1	27	1.4	6	-6	2	7.2*
Cc1cccc(N(C)S(=O)(=O)c2ccc3[nH]c(=O)c(=O)[nH]c3c2)c1	73*	1	-9	9	-11	-2
Cc1cc(C)n2nc(SCC(=O)N/N=C/c3cccc(Br)c3)nc2n1	-31	0.04	136*	-136	.	-2
SMILES	HUVEC tox IL1B	sdo1 growth	IL1B NFkB pot	NFkB transloc inh	MRP resist rev	MRP1 act
N#C/C(=N\Nc1ccc(S(=O)(=O)N2CCCCC2)cc1)C(N)=S	.	1.4	.	.	.	-2
O=C(CSc1nnc(NCc2ccccc2)s1)c1ccco1	-15	-0.37	8	-8	9	0
O=C(NC1CCCCC1)C(c1cccnc1)N(C(=O)CCl)c1cccc(Cl)c1 (stereo not given)	.	-1.4	.	.	.	-5
O=C(NC(=S)Nc1ccccc1N1CCOCC1)c1ccco1	.	0.43	.	.	.	-1
Cc1cc(C)c(N=Cc2c(O)n(-c3nccs3)c(=O)c3ccccc23)c(C)c1	.	-1.3	.	.	.	7.5*
CCCCOc1ccc(C(C)NC(=O)C2CCCN(S(=O)(=O)CCC)C2)cc1 (stereo not given)	.	-0.35	.	.	.	-3
O=C(O)CCCNC(=O)c1ccccn1	.	-0.38	.	.	.	-1
Nc1nc2n(n1)C(c1cccs1)CC(c1ccc(Br)cc1)N2 (stereo not given)	-33	0.86	29	-29	21	5.8*
